Experimental data as given in PubChem BioAssay (Tox21).
Values without a mark were called inactive. Results filed as inconclusive are left out. A call without a number means that no potency is given here. Activity calls are given as the source filed them. Unless noted, calls follow the shape of the dose curve; as a rule, active = well fitted curve in the direction sought with a large enough effect in the repeat runs; inconclusive = weak or mixed curves; inactive = no such curve, though single readings can be large; an effect the other way counts as inactive or inconclusive.

How the values were obtained:
[1] = qHTS assay to identify small molecule antagonists of the androgen receptor (AR) signaling pathway using the MDA cell line in the presence of 0.5 nM R1881 - cell viability counter screen (AID 1259242); also: nearly all actives have a fitted effect of over 45% in size
In short: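 qHTS format. MDA-kb2 (MMTV-luc, AR/GR responsive) + cpd + 0.5 nM R1881 final, 16 hr 37C/0% CO2 → CellTiter-Fluor 30 min → fluorescence intensity.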

[2] = qHTS assay to identify small molecule HDAC inhibitors (AID 1259364); also: potency is read from the fitted curve at half-maximal effect;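 also: wild-type HCT-116 cells with endogenous class I/II HDAC activity; nearly all actives have a fitted effect of over 45% in size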
In short: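 Quantitative high-throughput format: overnight-seeded HCT-116 cells got compounds for 2 hr at 37C; HDAC-Glo I/II reagent added, 30 min RT, luminescence measured.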

[3] = qHTS assay to identify small molecule HDAC inhibitors - cell viability counter screen (AID 1259365); also: series mostly up to about 92 µM; nearly all actives have a fitted effect of over 50% in size
In short: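 Wild-type HCT-116 cells were seeded at 1,500 per well, incubated overnight at 37 C, then exposed to compounds in DMSO for 2hr. Viability was read by CellTiter-Glo luminescence after 30min at room temperature.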

[4] = qHTS assay to identify small molecule agonists of the sonic hedgehog signaling (Shh) pathway - cell viability counter screen (AID 1259366); also: nearly all actives have a fitted effect of over 50% in size
In short: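 NIH/3T3-derived 3T3 Gli1-Luc cells (stable Gli1-responsive firefly luciferase reporter) were seeded, rested 4 hr at 37 C/5% CO2, then exposed to compounds in DMSO for 24 hr; viability was read by CellTiter-Fluor fluorescence in the same wells.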

[5] = qHTS assay to identify small molecule antagonists of the sonic hedgehog signaling (Shh) pathway - cell viability counter screen (AID 1259367); also: nearly all actives have a fitted effect of over 55% in size
In short: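 Fluorescence read-out (CellTiter-Fluor, 1 hr at 37C) taken after 23 hr compound treatment of 3T3 Gli1-Luc cells stimulated with conditioned medium. Cells were seeded at 2,000 per well and pre-incubated 4 hr.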

[6] = qHTS assay to identify small molecule agonists of the sonic hedgehog signaling (Shh) pathway (AID 1259368; calls by dose curve; also: series mostly up to about 92 µM; nearly all actives have a fitted effect of over 15% in size)
In short: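 Quantitative high-throughput format using a Gli1-driven firefly luciferase reporter line derived from NIH/3T3 cells. After a 24 hr compound treatment at 37 C and 5% CO2, luminescence reported Gli1 response element activity.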

[7] = qHTS assay to identify small molecule antagonists of the sonic hedgehog signaling (Shh) pathway (AID 1259369; calls by dose curve; also: nearly all actives have a fitted effect of over 45% in size)
In short: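 Stable Gli1-Luc reporter NIH/3T3 clone; quantitative HTS in stimulated mode with conditioned medium. Luminescence measured after 24hr compound treatment at 37 C.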

[8] = target: Estrogen receptor beta (Homo sapiens) (UniProt Q92731); experiment: qHTS assay to identify small molecule agonists of the estrogen receptor beta (ER-beta) signaling pathway (AID 1259377; active = well fitted activation curve with a large enough effect in the signal ratio in the repeat runs, not every such curve was filed as active; the % refers to the signal ratio; also: potency is read from the fitted curve at half-maximal effect)
Chain of Estrogen receptor beta (Homo sapiens) (Q92731 whole entry, looked up): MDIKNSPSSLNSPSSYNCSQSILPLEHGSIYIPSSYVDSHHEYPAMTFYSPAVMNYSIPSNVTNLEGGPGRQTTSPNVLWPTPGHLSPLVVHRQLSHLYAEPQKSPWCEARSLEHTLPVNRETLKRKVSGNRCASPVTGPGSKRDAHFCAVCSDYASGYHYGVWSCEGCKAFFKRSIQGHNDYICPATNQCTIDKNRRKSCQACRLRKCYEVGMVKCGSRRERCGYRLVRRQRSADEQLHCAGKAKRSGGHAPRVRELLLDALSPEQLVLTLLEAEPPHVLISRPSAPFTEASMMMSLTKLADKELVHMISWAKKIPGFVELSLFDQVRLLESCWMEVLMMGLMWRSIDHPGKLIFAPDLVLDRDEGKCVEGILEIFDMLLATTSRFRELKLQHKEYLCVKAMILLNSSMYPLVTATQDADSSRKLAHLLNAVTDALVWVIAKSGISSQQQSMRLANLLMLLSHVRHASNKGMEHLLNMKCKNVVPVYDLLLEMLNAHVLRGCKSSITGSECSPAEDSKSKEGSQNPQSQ
In short: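 ER-beta-UAS-bla HEK293T (GripTite) cells carrying a UAS-driven beta-lactamase reporter, in medium with 2% charcoal-stripped FBS, were exposed to compounds for 16 hr at 37C; LiveBLAzer B/G FRET substrate was then added and fluorescence read after 2 hours at room temperature.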

[9] = target: Estrogen receptor beta (Homo sapiens) (UniProt Q92731); experiment: qHTS assay to identify small molecule antagonists of the estrogen receptor beta (ER-beta) signaling pathway (AID 1259378; active = well fitted inhibition curve with a large enough effect in the signal ratio in the repeat runs, not every such curve was filed as active; the % refers to the signal ratio)
In short: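 ER-beta-UAS-bla HEK293T cells in 2% charcoal-stripped FBS medium treated with compound plus 1nM final 17-beta-estradiol for 16 hr at 37C. Beta-lactamase reporter read by FRET substrate fluorescence after 2 hours at room temperature.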

[10] = qHTS assay to identify small molecule agonists of the androgen receptor (AR) signaling pathway in the presence of an antagonist - cell viability counter screen (AID 1259379); also: nearly all actives have a fitted effect of over 25% in size; also: potency is read from the fitted curve at half-maximal effect
In short: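 Nilutamide-containing (3.0uM final) MDA-kb2 cultures, 3,000 cells/well, were treated with compounds across 15 concentrations. After 16 hr at 37C with no CO2, cell viability was determined by CellTiter-Fluor fluorescence in the luciferase assay wells.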

[11] = qHTS assay to identify small molecule agonists of the estrogen receptor beta (ER-beta) signaling pathway - cell viability counter screen (AID 1259380); also: nearly all actives have a fitted effect of over 30% in size
In short: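 Steps: plate ER-beta-UAS-bla HEK293T cells, rest 6 hr; add compounds in DMSO; incubate 16 hr at 37C, 5% CO2; add FRET substrate 2 hr; add CellTiter-Glo, wait 30 min at room temperature; read luminescence.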

[12] = qHTS assay to identify small molecule antagonists of the estrogen receptor beta (ER-beta) signaling pathway - cell viability counter screen (AID 1259382); also: series mostly up to about 92 µM; nearly all actives have a fitted effect of over 55% in size
In short: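 Viability is scored by CellTiter-Glo luminescence (30 min, room temperature) in ER-beta-UAS-bla HEK293T wells already read for reporter fluorescence. Compound exposure lasts 16 hr at 37C alongside 1nM 17-beta-estradiol in charcoal-stripped serum medium.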

[13] = qHTS assay to identify small molecule agonists or antagonists of the thyroid stimulating hormone receptor (TSHR) signaling pathway - wild type cell line counter screen (AID 1259384; calls by dose curve)
In short: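 Wild-type Hek293 cells, 800/well, 18 h at 37C, then compound with Ro20-1724 for 30 min RT. cAMP by HTRF (cAMP-d2/anti-cAMP cryptate), 1 h RT, fluorescence read. 15 concentrations, triplicates.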

[14] = qHTS assay to identify small molecule antagonists of the estrogen receptor alpha (ER-alpha) signaling pathway using the BG1 cell line in the presence of 0.1 nM 17-beta-estradiol - cell viability counter screen (AID 1259241); also: nearly all actives have a fitted effect of over 40% in size
In short: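 VM7Luc4E2 cells (endogenous ER-alpha, 4×ERE-luciferase), hormone-starved 5 days in charcoal-stripped FBS, were treated with compounds plus 0.1 nM 17beta-estradiol for 22 hr at 37C; viability read in same wells as CellTiter-Fluor live-cell protease fluorescence.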

[15] = target: Estrogen receptor (Homo sapiens) (UniProt P03372); experiment: qHTS assay to identify small molecule antagonists of the estrogen receptor alpha (ER-alpha) signaling pathway using the BG1 cell line in the presence of 0.1 nM 17-beta-estradiol (AID 1259244); also: nearly all actives have a fitted effect of over 50% in size
Chain of Estrogen receptor (Homo sapiens) (P03372 whole entry, looked up): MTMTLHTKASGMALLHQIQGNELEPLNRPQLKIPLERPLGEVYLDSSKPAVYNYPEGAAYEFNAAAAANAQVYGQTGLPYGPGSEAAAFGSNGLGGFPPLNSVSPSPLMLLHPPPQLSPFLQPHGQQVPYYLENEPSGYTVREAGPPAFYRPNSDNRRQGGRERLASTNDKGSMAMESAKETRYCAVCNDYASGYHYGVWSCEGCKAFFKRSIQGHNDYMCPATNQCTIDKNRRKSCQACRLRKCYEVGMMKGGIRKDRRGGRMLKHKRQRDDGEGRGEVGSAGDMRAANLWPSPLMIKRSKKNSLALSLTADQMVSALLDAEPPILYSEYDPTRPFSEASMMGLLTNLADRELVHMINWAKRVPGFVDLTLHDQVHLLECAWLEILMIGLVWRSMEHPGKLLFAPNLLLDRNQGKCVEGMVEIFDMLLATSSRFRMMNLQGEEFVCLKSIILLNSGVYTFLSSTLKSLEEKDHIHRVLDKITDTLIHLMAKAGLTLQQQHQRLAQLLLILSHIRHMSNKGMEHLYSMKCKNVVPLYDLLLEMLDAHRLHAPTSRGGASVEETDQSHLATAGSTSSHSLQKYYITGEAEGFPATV
In short: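 Reporter is a stably transfected luciferase under four estrogen responsive elements in VM7Luc4E2 cells expressing native full-length ER-alpha; inhibition of 0.1 nM (final) 17beta-estradiol-driven signal over 22 h is read by luminescence.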

[16] = target: Estrogen receptor (Homo sapiens) (UniProt P03372); experiment: qHTS assay to identify small molecule agonists of the estrogen receptor alpha (ER-alpha) signaling pathway in the presence of an antagonist (AID 1259383; calls by dose curve; also: nearly all actives have a fitted effect of over 15% in size; also: potency is read from the fitted curve at half-maximal effect; as to activation: top concentration of the series differs between compounds)
In short: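 Readout was ERE-driven luciferase luminescence in VM7Luc4E2 cells, which express full-length ER-alpha endogenously. Compounds were tested at 15 concentrations for 22hr alongside 10.0nM ICI-182,780 (final concentration).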

[17] = qHTS assay to identify small molecule phospholipidosis (PLD) inducers (AID 1259344; active = well fitted curve in the direction sought with a large enough effect; an effect the other way counts as inactive or inconclusive)
In short: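 Read-out is LipidTOX Red fluorescence (ex 595/em 615) imaged in HepG2 cells after 24 h compound exposure at 37 C, with Hoechst nuclear counterstain (ex 352/em 461) allowing per-cell normalisation.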

[18] = target: Androgen receptor (Homo sapiens) (UniProt P10275); experiment: qHTS assay to identify small molecule agonists of the androgen receptor (AR) signaling pathway in the presence of an antagonist (AID 1259381; calls by dose curve; also: nearly all actives have a fitted effect of over 15% in size)
Chain of Androgen receptor (Homo sapiens) (P10275 whole entry, looked up): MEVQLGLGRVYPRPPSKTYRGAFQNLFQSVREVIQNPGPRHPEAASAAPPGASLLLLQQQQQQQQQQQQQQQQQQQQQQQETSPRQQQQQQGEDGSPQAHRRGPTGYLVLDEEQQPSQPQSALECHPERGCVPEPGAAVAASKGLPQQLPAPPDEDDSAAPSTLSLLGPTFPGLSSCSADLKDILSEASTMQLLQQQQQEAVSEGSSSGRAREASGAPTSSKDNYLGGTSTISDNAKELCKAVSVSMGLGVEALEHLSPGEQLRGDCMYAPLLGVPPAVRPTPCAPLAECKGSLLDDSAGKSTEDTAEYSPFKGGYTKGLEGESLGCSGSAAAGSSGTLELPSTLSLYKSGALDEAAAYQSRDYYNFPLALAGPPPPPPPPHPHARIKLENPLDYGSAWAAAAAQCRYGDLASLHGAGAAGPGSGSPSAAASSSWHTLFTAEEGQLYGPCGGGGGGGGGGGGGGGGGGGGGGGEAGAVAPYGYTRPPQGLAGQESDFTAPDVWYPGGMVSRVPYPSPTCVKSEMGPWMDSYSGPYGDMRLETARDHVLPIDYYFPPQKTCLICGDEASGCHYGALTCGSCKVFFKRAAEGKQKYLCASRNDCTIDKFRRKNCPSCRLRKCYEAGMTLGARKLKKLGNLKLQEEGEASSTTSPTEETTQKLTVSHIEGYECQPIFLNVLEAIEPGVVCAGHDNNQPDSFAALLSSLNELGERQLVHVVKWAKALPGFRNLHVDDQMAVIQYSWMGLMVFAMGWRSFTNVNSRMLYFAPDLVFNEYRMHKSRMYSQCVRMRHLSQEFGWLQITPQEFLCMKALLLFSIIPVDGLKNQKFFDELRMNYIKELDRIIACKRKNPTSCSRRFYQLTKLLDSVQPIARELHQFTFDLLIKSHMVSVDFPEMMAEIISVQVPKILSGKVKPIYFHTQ
In short: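 Reporter-gene luminescence from MDA-kb2 cells exposed 16hr at 37C (0% CO2) to 15-point compound titrations with 3.0uM final nilutamide as AR antagonist.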

[19] = target: Androgen receptor (Homo sapiens) (UniProt P10275); experiment: qHTS assay to identify small molecule antagonists of the androgen receptor (AR) signaling pathway using the MDA cell line in the presence of 0.5 nM R1881 (AID 1259243); also: nearly all actives have a fitted effect of over 50% in size
In short: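 Antagonist mode quantitative HTS in MDA-kb2 MMTV-luciferase cells, agonist R1881 at 0.5 nM final, 16 hr exposure at 37C and 0% CO2, luminescent detection.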

Row | Structure (SMILES) | Potency [1] | Potency [2] | outcome [3] | Potency [4] | Potency [5] | Potency [6] | Potency [7] | Potency [8] | Potency [9] | Potency [10] | Potency [11] | Potency [12] | outcome [13] | Potency [14] | Potency [15] | Potency [16] | Potency [17] | Potency [18] | Potency [19]
1 | CCC(C)C1N=C(C)C(C)S1 (stereo not drawn) | inactive | inactive | inactive | inactive | inactive | inactive | inactive | inactive | inactive | inactive | inactive | inactive | inactive |  |  |  |  |  | 
2 | O=[N+]([O-])c1cccc(I)c1 | inactive | inactive | inactive | inactive | inactive | inactive | inactive |  |  | inactive | inactive | inactive | inactive | inactive | inactive | inactive |  |  | 
3 | Oc1ccc(Oc2ccccc2)cc1 | inactive | inactive | inactive | inactive | inactive | inactive |  | 11.6 µM (active) |  | inactive | inactive | inactive | inactive |  | inactive | 41 µM (active) |  |  | 
4 | O=C(NC1CCN(CCc2c[nH]c3ccccc23)CC1)c1ccccc1 | inactive |  | inactive |  | inactive | inactive |  | inactive | inactive |  |  | inactive | inactive | inactive |  |  |  |  | 
5 | CC(C)Cc1nccs1 | inactive | inactive | inactive | inactive | inactive | inactive | inactive | inactive | inactive | inactive | inactive | inactive | inactive | inactive |  |  |  |  | 
6 | CC(C)(C)N | inactive | inactive |  | inactive | inactive | inactive | inactive |  |  | inactive | inactive | inactive | inactive |  | inactive |  |  |  | 
7 | CC(=O)Oc1cccc2c1C(=O)c1c(OC(C)=O)cc(C(=O)O)cc1C2=O |  | inactive | inactive | inactive | inactive | inactive | inactive |  |  | 26.6 µM (active) | inactive | inactive | inactive |  |  |  | inactive | inactive | 
8 | Cc1ccc2ccccc2c1[N+](=O)[O-] | inactive | inactive | inactive | inactive | inactive | inactive |  | inactive | inactive | inactive | inactive | inactive | inactive | inactive | inactive |  |  |  | 
9 | CCCC(=O)OCCC(C)C |  | inactive | inactive | inactive | inactive | inactive | inactive |  |  | inactive | inactive | inactive | inactive | inactive | inactive | inactive |  | inactive | inactive
10 | C[C@H](CN1CCCC1)C(=O)c1ccc(C(F)(F)F)cc1 | inactive | inactive | inactive | inactive | inactive | inactive | inactive | inactive | inactive | inactive |  | inactive | inactive | inactive |  |  | inactive |  | 
11 | CC(CN=Cc1ccccc1O)N=Cc1ccccc1O (stereo not drawn) | inactive | inactive | inactive | inactive | inactive | inactive | inactive | inactive | inactive | inactive | inactive | inactive | inactive | inactive |  |  |  |  | 
12 | O=C(N[C@@H](Cc1ccccc1)[C@@H](O)C(=O)N1C[C@@H](O)[C@@H](O)C1)c1cc2cc(Cl)ccc2[nH]1 | inactive | inactive | inactive |  |  | inactive | inactive | inactive |  | inactive |  | inactive | inactive | inactive |  | inactive |  |  | 
13 | CC1(C)CC(O)CC(C)(C)N1[O] | inactive | inactive | inactive | inactive | inactive | inactive | inactive | inactive | inactive | inactive | inactive | inactive | inactive |  | inactive | inactive |  |  | 
14 | Sc1nc(S)nc(S)n1 |  | inactive | inactive | inactive | inactive | inactive | inactive | inactive | inactive | inactive | inactive | inactive | inactive | inactive |  |  |  |  | 
15 | O=C1c2ccccc2C(=O)c2c1ccc(O)c2O |  | 29.8 µM (active) | inactive |  | inactive | inactive | inactive | 7.5 µM (active) |  | 23.7 µM (active) | inactive | inactive | inactive |  |  |  | inactive |  | 
16 | CC/C=C\CCO | inactive | inactive | inactive | inactive | inactive | inactive | inactive |  | inactive | inactive | inactive | inactive |  | inactive |  |  |  |  | 
17 | O=c1c2ccccc2oc2ccccc12 | inactive | 17.2 µM (active) | inactive | inactive | inactive | inactive | inactive |  | inactive | inactive | inactive | inactive | inactive | inactive | inactive | inactive |  |  | 
18 | CC(C)(O)C(=O)O | inactive | inactive |  | inactive | inactive | inactive | inactive | inactive | inactive | inactive | inactive | inactive |  | inactive |  |  |  |  | 
19 | CC(O)CN (stereo not drawn) | inactive | inactive | inactive | inactive | inactive | inactive | inactive | inactive | inactive |  | inactive | inactive | inactive |  | inactive | inactive |  |  | 
20 | CC(C)CCCCCOC(=O)CS |  | inactive |  | inactive | inactive | inactive | inactive |  |  | inactive | inactive | inactive | inactive | inactive | inactive | inactive |  |  | 
